The conditions of test [1]: Ebola virus entry assay, green fluorescence channel.
The conditions of test [2]: Ebola virus entry assay, blue channel fluorescence.
The conditions of test [3]: Ebola virus entry assay, ratio channel.
For test [4] the following is noted: Ebola virus entry assay, green channel fluorescence.
For test [5] the following is noted: Ebola virus entry assay, reporter ratio channel; Channel type: primary.
Test [6] is described as follows: qHTS assay for measurement of the activity of small molecule inhibitors on Zika virus induced Caspase-3 activity in human astrocytoma cells (AID 1224859; active = well fitted inhibition curve with a large enough effect;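 also: plate controls were ZIKV-infected untreated cells for no effect and uninfected cells for full effect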). As to conditions: SNB-19 ZIKV-induced caspase-3/7, luminescence, 6 h; series mostly up to 45.7 µM. Summed up:
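Luminescence read-out (Caspase-Glo 3/7, 30 min RT) of caspase activity in SNB-19 cells infected 6 h with ZIKV, 2 FFU/cell, after 1 h compound pretreatment; % inhibition from induction normalised to uninfected (0%) and infected (100%) wells.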
On the technique in general: Quantitative high-throughput screening tests each substance at several concentrations.

The nature of test [7]: qHTS assay for measurement of the activity of small molecule inhibitors on Zika virus induced Caspase-3 activity in human iPSC derived neural progenitor cells (hNPCs) (AID 1224857; active = well fitted inhibition curve with a large enough effect; also: % of control where 0% means no effect; nearly all actives have a fitted effect of over 65% in size). To be noted: hNPCs ZIKV-induced caspase-3/7, Caspase-Glo luminescence, 6 h; series mostly up to 45.7 µM. Summed up:
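hNPCs seeded 350 cells/well, cultured 16–20 h; compounds added 1 h before ZIKV (2 FFU/cell), 37 C 6 h. Caspase-Glo 3/7 luminescence after 30 min RT; % inhibition from induction scaled to uninfected (0%) and infected (100%) wells.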

Test [8] can be described thus: qHTS profiling of the MIPE4 collection as inhibitors of Plasmodium falciparum (3D7) proliferation (AID 743344).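 Also: scaled between DMSO vehicle wells and 0.29 µM artemisinin as full inhibition.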 To be noted: P. falciparum 3D7 in erythrocytes, SYBR Green DNA fluorescence, 72 h; at 28.5 µM (top of the series). Put shortly:
(§1)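 Erythrocytes infected with P. falciparum (0.3% parasitemia, 2.5% hematocrit) incubated with compounds 72 h at 37 C, 5% CO2. Lysis with saponin/Triton buffer containing SYBR Green I, overnight at room temperature in the dark; DNA fluorescence (485/535 nm) normalised to 0.29 uM artemisinin and DMSO.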

A short description of test [9]: qHTS profiling of the MIPE4 collection as inhibitors of Plasmodium falciparum (DD2) proliferation (AID 743345). As to conditions: P. falciparum Dd2 in erythrocytes, SYBR Green DNA, 72 h; at 28.5 µM (top of the series). Put shortly: as §1
A short description of test [10]: qHTS profiling of the MIPE4 collection as inhibitors of Plasmodium falciparum (DD2) proliferation (Rep 2) (AID 743346). As to conditions: P. falciparum Dd2 in erythrocytes, SYBR Green DNA, 72 h; at 28.5 µM (top of the series). Summed up:
as §1

The nature of test [11]: qHTS profiling of the MIPE4 collection as inhibitors of Plasmodium falciparum (HB3) proliferation (AID 743347).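 Also: plate controls were DMSO vehicle wells for no effect and artemisinin wells for full effect.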 To be noted: P. falciparum HB3 in erythrocytes, SYBR Green DNA, 72 h; at 28.5 µM (top of the series). Summed up:
as §1

The conditions of test [12]: Ebola virus entry assay, blue channel (ratio component).

SMILES strings stand for the structures. Records with an inconclusive call do not appear. For some assays here: Entries with a potency or affinity are not part of this list. The source made the active and inactive calls. Unless noted, no rule for the calls is given here.

We go through 18 compounds from PubChem BioAssay (NCATS).
For efficacy in this document: 0% is about no effect.

In the case of `NC1(c2ccccc2)CCCCC1`, the efficacy in [1] is 44.3% (inactive). The concentration at half-maximal activity (AC50) (commonly the concentration giving half of the maximal activity seen) in test [2] is 35.5 µM (active); in test [3], 31.6 µM (active); in test [5], 31.6 µM (active). The result in test [4] and in [6] was inactive.
Turning to `CCCN(CCC)CCc1c[nH]c2ccccc12`, the efficacy in test [1] was 39.8% (inactive). For the same compound, the values for the AC50 in [2], in [3] and in [5] were 35.5 µM (active), 31.6 µM (active) and 31.6 µM (active), respectively. For the same compound, the result in [4] and in test [6] was inactive. For the same compound, the Potency result in test [7] is “inactive”.
On to `CCCS(=O)c1ccc2nc(NC(=O)OC)[nH]c2c1` (centres undefined), for which the parasite growth, % of DMSO control in test [8] was determined as 81.1%. The same compound displayed a parasite growth remaining, % of DMSO control (lower = more inhibition) in [9] of 99.7%. Further, the parasite growth, % of control (lower = inhibition) in test [10] was determined as 101%. Besides, in test [11], the growth, % of control was 81.4%. The efficacy in test [1] was 23.9% (inactive). Also, the result in test [2], in [3], in [4], in [5] and in test [12] was inactive.
Regarding `CCCC(C)C1(CC)C(=O)N=C(S)NC1=O` (centres undefined), the efficacy in test [1] was 15.1% (inactive). Besides, the result in [2], in test [3], in test [4], in [5] and in [6] was inactive. For the same compound, the Potency entry in [7] is “inactive”.
Take `CN1C(=O)CN=C(c2ccccc2)c2cc(Cl)ccc21`: in [1], the efficacy was -37.3% (inactive). The AC50 in test [2] is 25.1 µM (active); in test [5] it was 35.5 µM (active). The result in [3], in [4] and in test [6] was inactive. Also, the Potency entry in test [7] is “inactive”.
`CC(C)(C)OC(=O)c1ncn2c1[C@@H]1CCCN1C(=O)c1c(Br)cccc1-2`: the efficacy in [1] was 19.6% (inactive). Besides, the compound was called inactive in test [2], in test [3], in test [4], in test [5] and in test [6]. Further, the Potency result in [7] is “inactive”.
As for `CCc1cc(OC)c(C[C@H](C)N)cc1OC`, the efficacy in [1] was 38.5% (inactive). For the same compound, the figures for the half-maximal activity concentration (AC50) in test [2], in test [3] and in test [5] were 22.4 µM (active), 25.1 µM (active) and 25.1 µM (active), respectively. The compound was called inactive in test [4] and in [6]. Moreover, the Potency result in test [7] is “inactive”.
Consider `OC(CCCN1CCCCC1)(c1ccccc1)c1ccccc1`, for which the efficacy in [1] is 50.3% (inactive). Further, the half-maximal activity concentration (AC50) is 10 µM (active) in test [2], 7.94 µM (active) in [3] and 7.94 µM (active) in [5].
As to `O=C(NC(=O)c1c(F)cccc1F)Nc1cc(Cl)c(OC(F)(F)C(F)C(F)(F)F)cc1Cl` (centres undefined), the efficacy in test [1] was 43.9% (inactive). Further, the results for the AC50 in test [2], in test [3] and in test [5] were 17.8 µM (active), 20 µM (active) and 20 µM (active), respectively. The call in test [4] and in test [6] was inactive. In test [7], the Potency result was “inactive”.
`CCOC(=O)Nc1ccc(NCc2ccc(F)cc2)nc1N` returned a parasite growth, % of DMSO control in test [8] of 40.6%. The compound further yielded a parasite growth remaining, % of DMSO control (lower = more inhibition) in [9] of 90%. The parasite growth, % of control (lower = inhibition) in [10] is 84.5%. In addition, the growth, % of control in [11] was 82.7%. In addition, in [1], the efficacy is 25.7% (inactive). Moreover, the compound was classed as inactive in test [2], in test [3], in test [4] and in [5].
`CC1N=C(N)OC1c1ccccc1` (centres undefined): the efficacy in test [1] was 23.7% (inactive). Also, the AC50 in test [2] and in test [5] was 31.6 µM (active) throughout. The result in [3], in [4] and in test [6] was inactive. For the same compound, in test [7], the Potency entry is “inactive”.
As to `C[C@H]1CNCCc2ccc(Cl)cc21`, in [1], the efficacy was 45.2% (inactive). Moreover, the figures for the half-maximal activity concentration (AC50) in [2] and in [5] were 20 µM (active) and 39.8 µM (active), respectively. The outcome in test [3], in test [4] and in test [6] was inactive.
With `CN(C)CCc1c[nH]c2cccc(O)c12`, the efficacy in test [1] was -23.9% (inactive). The AC50 in test [2] was 35.5 µM (active); in [5], 39.8 µM (active). Further, the outcome in test [3], in [4] and in test [6] was inactive. For the same compound, the Potency result in test [7] was “inactive”.
With `Nc1ccc(Cl)cc1C(=O)c1ccccc1F`, the efficacy in test [1] was -39% (inactive). Besides, the AC50 in [2] and in test [5] was 31.6 µM (active) in each case. The result in [3], in test [4] and in test [6] was inactive.
With `CCN(CC)CCOC(=O)C(c1ccccc1)C1CCCCC1` (centres undefined), the efficacy in test [1] is -237% (inactive). The concentration at half-maximal activity (AC50) was 2.82 µM (active) in test [2], 1.58 µM (active) in test [3] and 1.58 µM (active) in test [5].
Take `CN(C)CCc1c[nH]c2ccccc12`: the efficacy in test [1] was -12.4% (inactive). For the same compound, the AC50 in test [2] was 35.5 µM (active). For the same compound, the result in test [3], in test [4], in test [5] and in test [6] was inactive.
Turning to `CCCCCCCCCCCCCCCC[N+](C)(C)CCN(Cc1ccc(OC)cc1)c1ncccn1`, the efficacy in [1] was -93.3% (inactive). In addition, the half-maximal activity concentration (AC50) in test [2] and in test [5] was 39.8 µM (active) each time. For the same compound, the outcome in test [3] was inactive.
In turn, `NC(=O)Cc1cccc(C(=O)c2ccccc2)c1N` returned a parasite growth, % of DMSO control in [8] of 102%. Also, the parasite growth, % of control (lower = inhibition) in test [10] came out at 114%. For the same compound, in test [1], the efficacy was 18% (inactive). The result in [2], in [3], in test [4], in test [5] and in test [12] was inactive.
